Shown are actives, neighbours in structure and some others; about 10% of the full set was active somewhere.
3T3 cytotox = NIH 3T3 cell cytotoxicity | Potency, µM (doses to about 96.7 µM), for the others: top-dose activity change, negative = cytotoxicity, usual class: inhibitors | AID 1345082 | hit rate 4.3% among 94,000 | NIH 3T3 viability, CellTiter-Glo ATP luminescence, 48-72 h; note: nearly all actives have a fitted effect of over 55% in size
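Cells were seeded at 400 per well, treated with pin-transferred compound, and kept 48 or 72 hr at 37 °C before CellTiter-Glo addition and luminescence imaging of cellular ATP.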
GPT2 inhibitor = blocks human glutamate pyruvate transaminase 2; Potency, µM (titrated, usually from 57.7 µM), inactives show at the highest dose activity change, negative = inhibition, actives largely listed as inhibitors; hit rate 0.25% among 100,000; Recombinant GPT2, coupled pyruvate oxidase/HRP Amplex Red fluorescence; note: nearly all actives have a fitted effect of over 60% in size
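Inhibition is scored from Amplex Red fluorescence generated when pyruvate oxidase and HRP act on pyruvate released by GPT2. Reactions contain 10ng/uL enzyme, 250uM a-KG and 2mM L-alanine and run 30 min at room temperature.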
HEK cytotox = cytotoxic compounds in HEK 293 cells; HEK 293 viability, ATP luminescence (CellTiter-Glo), 48-72 h; Potency, µM (doses to about 115 µM), inactives show top-dose activity change, negative = cytotoxicity, actives largely listed as inhibitors; hit rate 6.6% among 94,000; AID 1345083; note: nearly all actives have a fitted effect of over 60% in size
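Read-out: CellTiter-Glo ATP luminescence. Cells: HEK 293, 250 cells/well. Exposure: 48 or 72 hr, 37 degree Celsius.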
hNpr1 antagonist = blocks ANP-stimulated signaling of human Npr1 receptor; hit rate 1.6% among 76,000; HEK293 hNpr1 GloSensor cGMP, ANP-stimulated luminescence; Potency, µM (series often up to 46.3 µM), for the others: at the top dose activity change, negative = inhibition, actives largely listed as inhibitors; P16066; calls by dose curve; note: nearly all actives have a fitted effect of over 60% in size
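HEK293 cells stably expressing human Npr1 and cGMP GloSensor pGS-40F, loaded 2 h with 2% GloSensor reagent, given compound 30 min at room temperature. Luminescence read before and 20 min after 0.1 nM hNppA.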
FLuc inh = blocks purified firefly luciferase enzyme activity; P08659; purified P. pyralis luciferase, luminescence, biochemical; Potency, µM (highest dose often 115 µM), usual class: inhibitors; hit rate 2.5% among 76,000; AID 1347043; note: nearly all actives have a fitted effect of over 65% in size
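Purified P. pyralis luciferase (10nM final) in 50mM Tris acetate pH 7.5, 10mM Mg acetate, 0.01% Tween-20, 0.05% BSA with 10uM D-luciferin and 10uM ATP. Compounds titrated qHTS. Luminescence imaged on CCD.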
Active calls of the source: *; i = inactive; ? = inconclusive; . = not tested or not shown; [ ] = remark or other dose. Unless noted, calls come from the whole dose curve; as a rule, active = well fitted curve in the direction sought with a large enough effect; inconclusive = small, poorly fitted or top-dose-only effect, or another doubt; inactive = no such curve, though single readings can be large; an effect the other way counts as inactive or inconclusive. % is set by controls: 0 for no effect and ±100 for the full control effect; potency is the fitted concentration of half-maximal effect.

SMILES	3T3 cytotox	GPT2 inhibitor	HEK cytotox	hNpr1 antagonist	FLuc inh
O=C(c1cc(COc2ccccc2F)[nH]n1)N1CCOCC1	-4%	3%	i	-1%	32µM*
CCCn1ncc(CN2CC[C@H](N3CCN(C)CC3)[C@H](CCC(=O)O)C2)c1C	-5%	1%	-23%	-2%	i
COc1ccc(Cl)cc1NC(=O)Cn1c(N(C)Cc2ccccc2)nc(C)cc1=O	?	-13%	?	-12%	i
CCOC(=O)c1ccc(NC(=O)C2CC(=O)N(c3n[nH]c4ccccc34)C2)cc1 (centres undefined)	?	-5%	?	1%	i
COCCNC(=O)Cc1c[nH]c2ncc(-c3cccnc3)cc12	?	3%[88.5 µM]	-22%[172 µM]	3%[70.6 µM]	i
Cc1cnn(-c2cc(N3CCC(n4cc(C5CCCC5)nn4)CC3)ncn2)c1	?	-6%[11.5 µM]	45µM*	?	i
CCOc1cccc(CNC(=O)CCC2CCCN(S(=O)(=O)c3ccc(C)cc3)C2)c1 (centres undefined)	?	4%	?	0%	i
Cc1ccc(Nc2ccnc(N3CCC(C(=O)NCC4CCCCCC4)CC3)n2)cc1	18µM*	-7%	?	.	.
Cc1ccc(NC(=O)c2cn3cc(-c4ccc(C)cc4)sc3n2)cc1	-15%	i	-11%	.	.
OC(c1cccc(C(F)(F)F)c1)c1nc(Nc2ccccc2)n[nH]1 (centres undefined)	?	-8%[88.5 µM]	89µM*	-20%[70.6 µM]	i
O=C(c1ccc2[nH]ccc2c1)N1CCC(n2cc(-c3nc(-c4ccccc4)no3)nn2)C1 (centres undefined)	?	1%	16µM*	7.9µM*	?
COCCCNC(=O)c1cnc2c(c1)N(C(=O)Cc1ccc(C(C)C)cc1)CCC2	-24%[138 µM]	-14%[88.5 µM]	71µM*	-2%[70.6 µM]	i
Oc1ccc(-c2nc(C3CC3)nc3c2CN(Cc2ccccc2)CC3)cc1	?	i	?	-4%	i
Cn1cc(-c2cccc(C(F)(F)F)c2)c2nc(CNc3ccccc3)cn2c1=O	25µM*	?	50µM*	-18%[70.6 µM]	i
Cc1noc2c(N3CCN(Cc4ccccc4)CC3)cc(-c3cccnc3)nc12	?	?	63µM*	-17%[70.6 µM]	i
O=C(Nc1ccc(F)cc1)c1ccc2c(c1)OCCN(C1CCC1)C2	?	4%[88.5 µM]	?	-18%[70.6 µM]	45µM*
COc1ccccc1C(=O)N1CCN(c2nccc(Nc3ccccc3Cl)n2)CC1	28µM*	i	?	.	.
COCc1ccccc1-c1cn(C)c(=O)n2cc(COc3ccc(Cl)cc3)nc12	?	-27%[88.5 µM]	?	?	i
O=S(=O)(c1ccccc1)N1CCC(F)(c2nc(-c3ccncc3)no2)CC1	?	i	32µM*	.	.
O=C(NCc1ccco1)c1ccc2c(c1)CC(=O)N2Cc1cccc(F)c1	?	i	?	2%	i
COc1ccc(OC)c(NC(=O)N2C[C@@H](F)C[C@H]2C(=O)N2CCCCC2)c1	11µM*	2%	-11%	4%	i
Cc1cccc(C(=O)N2CC(Oc3ccc(-c4nc(-c5ccccc5)no4)cc3)C2)c1	-28%	i	?	-5%	i
OC1CC(c2cc(N3CCC(c4nnc5ccccn45)CC3)ncn2)C1 (centres undefined)	-2%	1%	-1%	3%	i
Cc1[nH]cnc1CN1CCc2nc(C(=O)Nc3cccc(C(F)(F)F)c3)oc2CC1	?	i	?	-4%[70.6 µM]	i
COCc1cccc(-c2n[nH]c3c2CC(=O)N(CC2CCOCC2)C3)c1	?	2%[88.5 µM]	-26%[172 µM]	6%[70.6 µM]	i
SMILES	3T3 cytotox	GPT2 inhibitor	HEK cytotox	hNpr1 antagonist	FLuc inh
Cc1nc(C)c(C(=O)N2CC(Oc3ccc(-c4nc(-c5ccccc5)no4)cc3)C2)s1	-14%	i	?	-8%	13µM*
O=C(NCCc1ccccc1)Nc1cccc(-c2ccc(N3CCCCC3)nn2)c1	-27%	-10%	?	8.9µM*	0.25µM*
COc1ccc(OC)c(CN2CCCn3nc(C)c(-c4cccnc4N4CCOCC4)c32)c1	?	i	-29%	-18%	i
CN(C)c1cccc(C(=O)Nc2ccc3ncnc(N4CCCCC4)c3c2)c1	?	5%	?	-17%	i
CCOC(=O)C1CCN(C(=O)c2cn3cc(-c4ccc(C(F)(F)F)cc4)sc3n2)CC1	40µM*	i	?	.	.
Clc1cccc(-c2noc(-c3nc(-c4ccncc4)no3)n2)c1	i	-5%	8%	6%	i
CC(C)(C)CN[C@H]1C[C@@H](Cc2cc(COc3ccccc3)on2)C1(C)C	28µM*	2%[88.5 µM]	22µM*	-12%[70.6 µM]	i
CCOCC1(C)COc2ccc(C(=O)NCc3cc(OC)cc(OC)c3)cc2N1 (centres undefined)	-9%[138 µM]	-22%[88.5 µM]	?	-22%[70.6 µM]	i
C[C@@H]1C(=O)O[C@H]2[C@H]1CC[C@@]1(C)Cc3sc(NC(=O)c4ccc(F)c(Cl)c4)nc3[C@@H](C)[C@H]21	-24%	-2%	?	-16%	i
O=C(Nc1cccc(-c2ccc(N3CCCC3)nn2)c1)Nc1cc(F)ccc1F	?	?	?	?	5µM*
Cn1cnc(C(=O)N2CCC(Cc3ccc(C(N)=O)cc3)CC2)c1	-7%	-3%	-2%	-6%	i
Cc1ccc([S+](=O)([O-])N2CC(CN3C(=O)c4c(c(C)nn4-c4ccccc4)C3C)C2)cc1 (centres undefined)	?	.	-30%	.	.
Cc1nn(-c2ccccc2[N+](=O)[O-])c(C)c1[C@@H]1C=C[C@@H](NCc2ccco2)C1	?	-28%[88.5 µM]	89µM*	-17%[70.6 µM]	i
NCc1ccccc1-c1cnc2ccccc2c1	100µM*	?	?	.	.
COc1cccc(CN2CCc3c(cc(C(=O)Nc4ccc(C)cc4C)n3C)C2)c1	?	-1%	?	-2%	16µM*
CCOC(=O)C1CCN(C(=O)c2cn3cc(-c4ccc(C)cc4)sc3n2)CC1	?	5%	-24%	.	.
CN1C[C@@H](NC(=O)Nc2ccc(F)cc2F)C[C@H]1c1nc(-c2ccccc2)no1	-23%[174 µM]	-12%[88.5 µM]	63µM*	?	i
CN(C)CCNC(=O)c1ccc2c(c1)C1(CCCN(CC3CC3)C1)CN2C (centres undefined)	89µM*	-7%[88.5 µM]	?	-1%[70.6 µM]	i
O=C(NCc1ccc(Cl)cc1)c1nc2sccn2c1-c1cccnc1	?	-3%	?	.	.
COc1cc(OC)c(CN2CCCCCC2c2ccco2)c(OC)c1 (centres undefined)	?	2%	?	-22%	i
COc1ccccc1-c1cn2c(n1)CO[C@@H](CNC(=O)c1ccc(Cl)cc1)C2	?	0%[88.5 µM]	100µM*	-10%[70.6 µM]	i
